Screening data deposited in PubChem BioAssay by National Center for Advancing Translational Sciences (NCATS).
Compounds with a hit are over-represented: about 18% of the library has one in this group of screens.
DT40 TDP1 no CPT = qHTS for Inhibitors of human tyrosyl-DNA phosphodiesterase 1 (TDP1): qHTS in cells in absence of CPT. DT40 Tdp1-/- hTDP1 cells, no CPT, ATP luminescence, 48 h. Potency, µM (titrated, usually from 46.2 µM), inactives show top-dose activity change, negative = growth inhibition, usual class: inhibitors. 420,000 compounds, 15% hits. AID 686978, 2013; note: potency is the fitted concentration of half-maximal effect; nearly all actives have a fitted effect of over 55% in size
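No-CPT arm: Tdp1-/-;hTDP1 DT40 cells (400/well) plus compounds, incubated ≥48 hr at 37 °C. Readout CellTiter-Glo luminescence.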
LDHA inh = LDHA (human) enzyme inhibition | P00338 | purified LDHA, NADH/diaphorase-resazurin fluorescence; hits give low values | activity change, % (values are at about 110 or 230 µM) | 480,000 compounds, 0.15% hits | AID 1347041; in the data active = activity change below about -30%; inconclusive = mostly about -25% to -30%;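 note: plate controls were DMSO wells for no effect and wells without enzyme for full effect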
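Human LDH5 (2 nM) was incubated with 0.06 mM NADH and 0.2 mM pyruvate for 5 min at room temperature in Tris pH 7.4. Remaining NADH was coupled through diaphorase/resazurin, and resorufin fluorescence was read at 0 and 20 min.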
VP16 counter = inhibits Gal4-VP16 luciferase reporter, ROR gamma counter-screen | Drosophila S2 Gal4-VP16 UAS-luciferase, luminescence, 20 h | Potency, µM (doses to about 53.6 µM), without a hit: top-dose activity, negative = inhibition, hits mostly inhibitors | 310,000 compounds, 3.5% hits | AID 2546;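 note: Gal4-VP16 expression switched on by copper sulfate through the metallothionein promoter; potency is the fitted concentration of half-maximal effect; nearly all actives have a fitted effect of over 50% in size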
IL-1B inflam inh = blocks inflammasome-driven IL-1 beta release; activity change, % at 57.5 µM; THP-1 LPS/ATP IL-1B secretion, AlphaLISA, 16 h; hits give low values; 360,000 compounds, 4.7% hits; in the data active = activity change below about -50%; inconclusive = mostly about -30% to -49%
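THP-1 cells pretreated 1 hr with compounds (up to 57.5 uM final), then stimulated with LPS (250 ng/mL final) plus ATP (1.25 mM final); secreted IL-1B measured by AlphaLISA after 16 hr, decreased signal indicating inhibition.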
RORg inh = inhibitors of mouse ROR gamma transcriptional activity | P51450 | Drosophila S2 Gal4-RORgamma UAS-luciferase reporter, 20 h | Potency, µM (series often up to 53.6 µM), for inactives: top-dose activity change, negative = inhibition, actives largely listed as inhibitors | 310,000 compounds, 5.4% hits; note: potency is the fitted concentration of half-maximal effect; nearly all actives have a fitted effect of over 60% in size
Target sequence (P51450 whole entry, looked up, the tested form may be a part): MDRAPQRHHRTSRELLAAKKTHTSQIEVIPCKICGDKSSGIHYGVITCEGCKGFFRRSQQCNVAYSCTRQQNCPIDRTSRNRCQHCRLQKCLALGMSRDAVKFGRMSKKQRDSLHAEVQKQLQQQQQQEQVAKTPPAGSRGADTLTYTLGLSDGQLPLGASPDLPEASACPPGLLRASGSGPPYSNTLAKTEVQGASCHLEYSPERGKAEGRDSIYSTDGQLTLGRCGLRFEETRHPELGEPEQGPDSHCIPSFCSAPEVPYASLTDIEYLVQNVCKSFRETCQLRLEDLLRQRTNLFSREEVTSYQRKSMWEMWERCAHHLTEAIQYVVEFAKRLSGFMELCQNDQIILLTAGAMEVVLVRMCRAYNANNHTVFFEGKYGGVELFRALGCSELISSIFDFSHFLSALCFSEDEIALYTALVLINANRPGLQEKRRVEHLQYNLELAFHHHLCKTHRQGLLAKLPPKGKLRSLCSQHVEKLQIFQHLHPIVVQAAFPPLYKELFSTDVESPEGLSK
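Luciferase reporter read in Schneider cells carrying Gal4-RORγ (mouse) and UAS-Photinus luciferase; cells given compound 1 h before 700 uM copper sulfate induction, then incubated 20 h at ambient temperature.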
DT40 TDP1 CPT = growth inhibition of DT40 Tdp1-/-;hTDP1 cells with camptothecin (screen for TDP1 inhibitors) | chicken DT40 Tdp1-/-;hTDP1 cells + 20 nM CPT, ATP luminescence, 48 h | Potency, µM (doses to about 46.2 µM), inactives show at the highest dose activity change, negative = growth inhibition, hits mostly inhibitors | 420,000 compounds, 12% hits; note: potency is the fitted concentration of half-maximal effect; nearly all actives have a fitted effect of over 55% in size
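Cell growth measured by CellTiter-Glo luminescence after a minimum 48 h, 37 C compound exposure with 20 nM CPT in Tdp1-knockout DT40 cells stably expressing hTDP1, seeded 400/well; qHTS titration format.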
Starred values were filed as active, the others as inactive; ? = inconclusive; / = no result given; [ ] = remark or other dose. Unless noted, calls come from the whole dose curve; as a rule, active = well fitted curve in the direction sought with a large enough effect; inconclusive = small, poorly fitted or top-dose-only effect, or another doubt; inactive = no such curve, though single readings can be large; an effect the other way counts as inactive or inconclusive. Unless noted, % is set by controls: 0 for no effect and ±100 for the full control effect.

SMILES	DT40 TDP1 no CPT	LDHA inh	VP16 counter	IL-1B inflam inh	RORg inh	DT40 TDP1 CPT
C=CCC[C@@H](Cc1ccc(F)cc1)C(=O)OC[C@H](Cc1c[nH]c2ccccc12)NC(=O)[C@H](CC=C)CC(=O)NCCO	?	3.8	/	-57.2*	/	?
Cc1ccc2nc(/C(C#N)=C/c3ccc(-c4ccc(F)cc4F)o3)[nH]c2c1	5.17µM*	2.8	/	/	/	2.91µM*
COc1ccc(NC(=O)CCS(=O)(=O)c2nc(-c3ccccc3)cc(C(F)(F)F)n2)cc1	/	-7.6	/	/	/	/
CC(=O)Nc1ccc(OCc2cc(=O)n3ccsc3n2)cc1	/	-3.9	/	/	/	/
O=C(Nc1cnn(Cc2c(Cl)cccc2Cl)c1)C(c1ccccc1)c1ccccc1	16.4µM*	-0.1	4.9%	-20.2	7.9%	23.1µM*
Cc1cc(=O)n(CC(=O)Nc2ccc([N+](=O)[O-])cc2)c(-n2nc(C)cc2C)n1	20.6µM*	0.0	/	/	/	18.4µM*
CCC[C@@H]1CC2=CC(=O)CC[C@]2(C)[C@H]2CC[C@@]3(C)[C@@H](CC[C@@]34CCC(=O)O4)[C@H]12	/	/	-2.3%	/	2.3%	/
Cc1ccc(S(=O)(=O)c2nnn3c2nc(NCc2ccc4c(c2)OCO4)c2sccc23)cc1C	23.1µM*	0.5	/	/	/	?
CC12CC3CC(C1)CC(c1ccc(O)cc1)(C3)C2	/	9.9	/	/	/	/
COc1ccc(/C=N/NC(=S)Nc2ccccc2)cc1COc1ccccc1F	/	/	3.16µM*	/	2.24µM*	/
COC(=O)c1ccc2nc(C3CCCCC3)c(Cc3cccc(Cl)c3)n2c1	16.4µM*	5.9	/	11.5	/	?
O=C(Nc1ccc(Cl)cc1)c1cc(Br)ccc1OCC(=O)N1CCOCC1	?	-9.9	-14.1%	-91.9*	13.0%	?
CNC(=O)NC(=O)COC(=O)c1cc(-c2ccco2)nc2ccccc12	/	-1.4	/	/	/	/
COc1cc(CNc2ccc3[nH]c(=O)[nH]c3c2)ccc1OCc1ccccc1F	16.4µM*	1.0	-4.4%	?	?	20.6µM*
COCCN1C(=O)C(=O)/C(=C(/O)c2ccc(OCC(C)C)cc2C)C1c1cccnc1 (stereo not drawn)	/	10.9	/	/	/	/
O=C(CCc1ccccc1Cl)Nc1cc(S(=O)(=O)N2CCOCC2)ccc1N1CCCC1	18.4µM*	-0.1	/	-13.1	/	14.6µM*
CC(C)(C)c1ccc(C(=O)NNC(=S)NC(=O)c2cccnc2)cc1	7.31µM*	-2.7	?	83.0	2.82µM*	7.31µM*
COc1ccccc1-c1cc(=O)c2cc(NS(=O)(=O)c3ccc(F)cc3)ccc2o1	/	-0.7	/	/	/	/
CCc1cccc(CC)c1NC(=S)NCCc1ccc(O)c(O)c1	?	-15.8	-14.1%	?	12.6µM*	23.1µM*
COc1cc(CNc2ccc(N3CCN(C(C)=O)CC3)cc2)ccc1OCc1ccc(F)cc1	16.4µM*	15.4	-6.1%	-18.8	?	?
C=C(C)Cn1c(SCC(=O)c2ccccc2)nc2c1c(=O)[nH]c(=O)n2C	/	-21.5	/	/	/	/
COc1cc2nc(N3CCCN(C)CC3)nc(NC3CCCCC3)c2cc1OC	8.91µM*	6.6	/	/	/	7.94µM*
COc1ccc(-c2nc(C(=O)N3CCCCCC3)nn2-c2cccc(Cl)c2)cc1	/	-14.5	/	/	/	/
COc1ccc(CNC(=S)Nc2ccccc2-c2ccccc2)cc1	/	/	7.08µM*	/	2µM*	/
C=CCn1c(=O)c2c(nc(-n3nc(C)cc3C)n2CC(C)C)n(C)c1=O	/	-12.5	/	/	/	/
SMILES	DT40 TDP1 no CPT	LDHA inh	VP16 counter	IL-1B inflam inh	RORg inh	DT40 TDP1 CPT
Nc1nc(=S)c2ncn([C@@H]3O[C@H](CO)[C@@H](O)[C@H]3O)c2[nH]1	1.84µM*	-4.6	/	0.0	/	1.64µM*
COc1cc(/C=C2\S/C(=N/S(=O)(=O)Cc3ccccc3)NC2=O)c([N+](=O)[O-])cc1OC	-25.6%	-1.1	-7.8%	-20.8	22.7%	-22.3%
CCN(CC)C1CC(=O)N(c2cccc(Cl)c2)C1=O (stereo not drawn)	23.1µM*	-5.9	?	-8.4	-18.0%[1.91 µM]	?
Nc1nnnn1NCc1ccc(-c2ccc(F)c(Cl)c2)o1	/	-2.9	/	/	/	/
COC(=O)C(C)Sc1ncnc2c1c(-c1ccccc1)cn2-c1ccc(F)cc1 (stereo not drawn)	16.4µM*	-0.2	/	/	/	4.11µM*
CN(C)NC(=O)c1ccsc1NC(=O)c1ccc(S(=O)(=O)N(C)C)cc1	-26.9%	-3.2	-4.0%	-18.4	10.2%	-25.2%
CC(=O)N1c2ccc(S(=O)(=O)NCCC(=O)N(C)Cc3ccco3)cc2CC1C (stereo not drawn)	/	-4.2	/	/	/	/
COc1ccc(CN(CCC(c2ccc3c(c2)OCO3)c2ccccc2OC)C(C)=O)cc1 (stereo not drawn)	20.6µM*	-6.9	/	/	/	?
CCCNC(=O)c1ccc(-n2c(-c3ccccc3)cc3c2CCCCC3)cc1	20.6µM*	2.4	/	/	/	18.4µM*
Cc1ccc(CCNc2nc3c(S(=O)(=O)c4ccccc4)nnn3c3ccsc23)cc1	?	-12.3	/	/	/	-22.1%
Cc1ccc(C)c(S(=O)(=O)N2CCN(C(=O)CCc3c[nH]c4ccccc34)CC2)c1	-21.8%	-6.0	/	-6.4	/	-5.2%
CCN(CC(=O)NC(C)C)C(=O)c1cc(C(C)C)nc2ccccc12	/	6.4	/	/	/	/
CC(c1cccc(NC(=O)c2ccccc2)c1)N(C)CC(=O)NC(=O)Nc1ccccc1 (stereo not drawn)	/	0.7	/	/	/	/
O=C(C1=C(c2ccccc2)S(=O)(=O)CCO1)N(Cc1cccc(F)c1)c1ccccn1	/	-7.6	/	/	/	/
Cc1c(C(=O)NCc2cccs2)sc(=O)n1Cc1ccc(S(=O)(=O)N(C)C)cc1	23.1µM*	-2.6	/	-19.5	/	?
COc1cc2c(cc1OC)C(C)N(C(=O)c1c(-c3ccccc3)noc1C)CC2 (stereo not drawn)	13µM*	-1.7	0.3%	66.1	4.4%	18.4µM*
CCc1ccc(/C(C)=N/NC(=O)c2ccccc2C)s1	/	0.9	/	/	/	/
Cc1ccc2nc(-c3ccc(C)c(NC(=O)CSc4ccc(Cl)cc4)c3)oc2c1	?	-6.7	/	/	/	13µM*
CCOC(=O)C(=Cc1ccc(-n2ccnc2)cc1)C(=O)OCC	20.6µM*	-6.2	?	-93.2*	?	23.1µM*
